# Experimental data reported in PMC5540273 (PLoS ONE, 2017).
# Key:
# Conditions in all cases: concentration: 1 μM, replicates: in singlicate; n = 1
# [1] = tested on: PRKCQ
# [2] = tested on: PRKD1
# [3] = tested on: PRKD2
# [4] = tested on: PRKD3
# [5] = tested on: PRKG1
# [6] = tested on: PRKG2
# [7] = tested on: T1, PRKR
# T1 construct: gene EIF2AK2
# [8] = tested on: PRKX
# [9] = tested on: PRP4
# [10] = tested on: T2, PYK2
# T2 construct: gene PTK2B
# 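Further: KINOMEscan kinase panel screen.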
Compound,%Inh [1],%Inh [2],%Inh [3],%Inh [4],%Inh [5],%Inh [6],%Inh [7],%Inh [8],%Inh [9],%Inh [10]
Cc1ccc(NC(=O)Nc2cc(C(C)(C)C)nn2-c2ccccc2)cc1 [GSK1014915],0%,7%,0%,18%,11%,0%,0%,57%,1%,4%
COc1ccc(Nc2nccc(-c3cccc(NC(=O)c4cc5cc(F)ccc5[nH]4)c3)n2)cc1 [GSK1229782],12%,10%,11%,24%,10%,0%,10%,46%,66%,21%
O=c1cc(N2CCOCC2)nc2n(Cc3cccc(Cl)c3Cl)ccn12 [GSK2286295],14%,0%,20%,0%,0%,0%,0%,0%,0%,0%
O=C(O)COc1ncnc2cc(-c3ccc4[nH]ncc4c3)sc12,41%,0%,0%,25%,17%,0%,0%,41%,0%,0%
Fc1cc(Cl)ccc1Nc1ccnc2cc(I)ccc12 [GW551191],18%,1%,0%,0%,5%,0%,0%,0%,13%,1%
O=C(Nc1ccccc1)Nc1cccc(Oc2ccc3nccn3n2)c1,10%,0%,7%,0%,4%,0%,0%,0%,26%,60%
COc1ccc(CNC(=O)NC2CCN(c3ccnc(Nc4cc(OC)c(OC)c(OC)c4)n3)C2)cc1 (stereo not drawn) [GSK1379748],0%,0%,0%,0%,0%,11%,14%,17%,43%,0%
CC(=O)Nc1nc2cnc(Nc3cc(NC(=O)c4cccc(CCC#N)c4)ccc3C)nc2s1,9%,0%,2%,12%,15%,10%,8%,13%,1%,0%
COC(=O)c1c(-c2ccccc2)c2cc(C(=O)O)ccc2c(=O)n1Cc1ccccc1,22%,14%,0%,3%,8%,0%,3%,0%,9%,0%
Cl.c1ccc(-c2n[nH]cc2-c2ccnc(-c3ccc(CN4CCOCC4)cc3)c2)nc1 [GW776245],0%,62%,44%,28%,0%,16%,0%,0%,0%,14%
COc1ccccc1-c1ccc2c(NC(=O)C3CC3)n[nH]c2n1 [SB-711239],9%,0%,11%,30%,27%,22%,7%,25%,53%,0%
Cc1cccc(-c2nc(Nc3ccc4[nH]ncc4c3)c3ccccc3n2)n1 [GW857175],27%,99.8%,99.9%,98.1%,0%,2%,0%,0%,13%,0%
Nc1nc(-c2nccs2)c(-c2ccnc3ccccc23)s1 [GW693542],39%,42%,14%,12%,8%,0%,0%,10%,20%,16%
Cc1ccc(C(=O)Nc2ccc(Nc3ccnc4cc(-c5ccccn5)ccc34)cc2O)cc1.Cl [GW440146],6%,17%,0%,18%,0%,0%,0%,9%,12%,1%
Cc1c(O)cccc1Nc1ccnc2ccc(C(F)(F)F)cc12.Cl [GW466413],0%,0%,0%,0%,5%,0%,0%,0%,4%,0%
COc1ccccc1CNC(=O)c1cc(C(=O)c2ccccc2C)c[nH]1 [GSK364507],0%,9%,1%,5%,1%,2%,0%,7%,23%,7%
O=S(=O)(c1ccc(-c2ccnc3[nH]ccc23)cc1)N1CCCC1 [GSK846226],0%,0%,3%,0%,36%,14%,21%,28%,8%,0%
Cc1cccc(-c2nc(Nc3ccncc3)c3ccccc3n2)n1 [GW855857],0%,86%,99%,69%,7%,0%,2%,0%,17%,4%
